The sequences below were run against GPAA1 (assay: pooled miR-30 sensor sort-seq; sequence = guide strand). Settings: shRNA.
For TGAGCTTGCGGAACATGCCCTC, the sensor-assay potency score (higher = more potent) was -0.336.
In the case of TTCTGTTACCAGGAAGACGATA, the sensor-assay potency score (higher = more potent) is reported as -1.01.
AAAACCAGCGCCAAGAACCAGG was tested, and the sensor-assay potency score (higher = more potent) was -1.17.
Work on TTGAGCTTGCGGAACATGCCCT yielded a sensor-assay potency score (higher = more potent) of -0.132.
With TTCAGTGCCATCCAGCCCCTGT the sensor-assay potency score (higher = more potent) was -0.292.
Sequence TTCCGGGAGAAACTCTGCGTGT has a sensor-assay potency score (higher = more potent) of -1.01.
Work on TAGCTCAGCACGCACAACGGCG yielded a sensor-assay potency score (higher = more potent) of -1.38.

Each sequence was assayed against GPATCH3 in the same assay as above. Settings: shRNA.
Work on TTAGGGCAGAGTTAGGAGCGGC yielded a sensor-assay potency score (higher = more potent) of -0.764.
Sequence TAAAACACCAGGCCAGAGCCAC has a sensor-assay potency score (higher = more potent) of -0.98.
TTAGAGACCAAAGACAAGCGGT gave a sensor-assay potency score (higher = more potent) of 0.0667.
TTGAGCTCAATCTCCTCCTCAA showed a sensor-assay potency score (higher = more potent) of 0.169.
Sequence TCTGTCATAGTACACACTCATG has a sensor-assay potency score (higher = more potent) of -1.69.
Sequence TGTACACACAAGCTCTTCCTGC has a sensor-assay potency score (higher = more potent) of -0.536.
Sequence TATTTCTTCACCCTCTGCTGTA has a sensor-assay potency score (higher = more potent) of -0.595.
For TAAAATAGCTCCGTAAATGGGC, the sensor-assay potency score (higher = more potent) was -0.362.
Work on TTCCGTGACGTCGCACACCCAA yielded a sensor-assay potency score (higher = more potent) of -0.81.
In the case of TAAGCCTCTGAGCTTGAGCCAA, the sensor-assay potency score (higher = more potent) is reported as -0.945.

What follows are sequences tested against GPBAR1 in the same assay as above. Settings: shRNA.
In the case of TGCTTTGGCTGCTTGGGTGGTA, the sensor-assay potency score (higher = more potent) is reported as -0.379.
With TGGTAGGCAATGCTGGGGCCGG the sensor-assay potency score (higher = more potent) was -1.84.
Work on TGGGTGGTAGGCAATGCTGGGG yielded a sensor-assay potency score (higher = more potent) of -1.2.
Sequence TGTGTAGCGCTGATCGCCCAGC has a sensor-assay potency score (higher = more potent) of -1.16.
Work on TTGGGTGGTAGGCAATGCTGGG yielded a sensor-assay potency score (higher = more potent) of -0.797.
With TTCCACAGCCCTGGCAATGTGG the sensor-assay potency score (higher = more potent) was -1.2.
Work on ACTGCTTTGGCTGCTTGGGTGG yielded a sensor-assay potency score (higher = more potent) of -1.37.
In the case of CTGTGTAGCGCTGATCGCCCAG, the sensor-assay potency score (higher = more potent) is reported as -1.64.
TGCACTGGCACTTCCTAGGGAG gave a sensor-assay potency score (higher = more potent) of -0.377.
TAGCGCTGATCGCCCAGCCCCA gave a sensor-assay potency score (higher = more potent) of -1.62.
Sequence AGGAGGGACAACAGTGTCCCAG has a sensor-assay potency score (higher = more potent) of -1.92.
Work on ATGTGGGCAATGCCAGACCCGT yielded a sensor-assay potency score (higher = more potent) of -2.11.

These sequences were tested against GPIHBP1 in the same assay as above. Settings: shRNA.
TGTTGGTCTCCTCCTCTTCAAC showed a sensor-assay potency score (higher = more potent) of -1.59.
TTCCTCTTCCTCCTGCTGTGTC showed a sensor-assay potency score (higher = more potent) of -0.491.
For ATGTGAGCAGTTCTGCGTCAGG, the sensor-assay potency score (higher = more potent) was -1.72.
Work on TTGTGCAGGTCTGGCCATGTGA yielded a sensor-assay potency score (higher = more potent) of -0.97.
With ATCCTCATCTTCCTCGTCGTAG the sensor-assay potency score (higher = more potent) was -0.474.
With TTCAACCTCATCCTCATCTTCC the sensor-assay potency score (higher = more potent) was -0.334.
TCGTCGTAGTCATCTGGCCCGT gave a sensor-assay potency score (higher = more potent) of -1.29.
For TTGCACAGGCTGGACTGGCAGC, the sensor-assay potency score (higher = more potent) was -1.25.
For ATGAGGGTTGTGCAGGTCTGGC, the sensor-assay potency score (higher = more potent) was -1.69.
With TCATCTTCCTCGTCGTAGTCAT the sensor-assay potency score (higher = more potent) was -0.418.
TTCCTCGTCGTAGTCATCTGGC showed a sensor-assay potency score (higher = more potent) of -0.201.

From the OligoGym collection
Note: reference of the scale not given here.
